TDP1 cell CPT = growth inhibition of DT40 Tdp1-/-;hTDP1 cells with camptothecin (screen for TDP1 inhibitors); chicken DT40 Tdp1-/-;hTDP1 cells + 20 nM CPT, ATP luminescence, 48 h; Potency, µM (highest dose often 46.2 µM), hits mostly inhibitors; 420,000 compounds, 12% hits; note: nearly all actives have a fitted effect of over 55% in size
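Chicken DT40 Tdp1-/- cells complemented with human TDP1, 400 cells/well, exposed to compounds plus 20 nM camptothecin for at least 48 h at 37 C; viability read as ATP content by CellTiter-Glo luminescence.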
HepG2 viability = counter-screen for TGF-b inhibitors: cytotoxicity in HepG2 cells; HepG2 CAGA-GFP viability, ATP luminescence, 18 h; Potency, µM (highest dose often 46.1 µM), usual class: cytotoxic; 410,000 compounds, 0.76% hits
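CellTiter-Glo luminescence gave cytotoxicity after 18 hours at 37 degrees C. The cells were HepG2 CAGA-GFP in 1% FBS DMEM, stimulated with 500 pg/mL TGF-beta after compound addition. %Activity was normalised to no-cell wells (complete cell-killing) and DMSO (no toxicity), and curves were fitted and classified.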
TGFb inhibitor = blocks TGF-b signaling. HepG2 CAGA-GFP TGF-b/SMAD3 reporter, GFP fluorescence, 18 h; TGF-beta stimulated, 500 pg/mL final. 410,000 compounds, 1.2% hits. Potency, µM (doses to about 46.1 µM), usual class: inhibitors; note: nearly all actives have a fitted effect of over 65% in size
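Read-out: total well GFP (ex488/em500-530) summed from mean per-cell fluorescence. Cells: HEPG2 CAGA-GFP, 1% FBS DMEM, 18 h at 37 degrees C with 500 pg/mL final TGF-beta. Unstimulated wells served as the full-inhibition control; stimulated DMSO wells = 0%.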
IL-1B inflam inh = blocks inflammasome-driven IL-1 beta release | 360,000 compounds, 4.7% hits | THP-1 LPS/ATP IL-1B secretion, AlphaLISA, 16 h; stronger effect = lower value | activity change, % at 57.5 µM; in the data active = activity change below about -50%; inconclusive = mostly about -30% to -49%
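THP-1 cells pretreated 1 hr with compounds (up to 57.5 uM final), then stimulated with LPS (250 ng/mL final) plus ATP (1.25 mM final); secreted IL-1B measured by AlphaLISA after 16 hr, decreased signal indicating inhibition.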
TDP1 block = TDP1 (human) enzyme inhibition | Q9NUW8 | recombinant TDP1, AlphaScreen DNA substrate cleavage | Potency, µM (series often up to 130 µM), usual class: inhibitors | 350,000 compounds, 0.28% hits | AID 485290; note: nearly all actives have a fitted effect of over 40% in size
Target sequence (Q9NUW8 whole entry, looked up): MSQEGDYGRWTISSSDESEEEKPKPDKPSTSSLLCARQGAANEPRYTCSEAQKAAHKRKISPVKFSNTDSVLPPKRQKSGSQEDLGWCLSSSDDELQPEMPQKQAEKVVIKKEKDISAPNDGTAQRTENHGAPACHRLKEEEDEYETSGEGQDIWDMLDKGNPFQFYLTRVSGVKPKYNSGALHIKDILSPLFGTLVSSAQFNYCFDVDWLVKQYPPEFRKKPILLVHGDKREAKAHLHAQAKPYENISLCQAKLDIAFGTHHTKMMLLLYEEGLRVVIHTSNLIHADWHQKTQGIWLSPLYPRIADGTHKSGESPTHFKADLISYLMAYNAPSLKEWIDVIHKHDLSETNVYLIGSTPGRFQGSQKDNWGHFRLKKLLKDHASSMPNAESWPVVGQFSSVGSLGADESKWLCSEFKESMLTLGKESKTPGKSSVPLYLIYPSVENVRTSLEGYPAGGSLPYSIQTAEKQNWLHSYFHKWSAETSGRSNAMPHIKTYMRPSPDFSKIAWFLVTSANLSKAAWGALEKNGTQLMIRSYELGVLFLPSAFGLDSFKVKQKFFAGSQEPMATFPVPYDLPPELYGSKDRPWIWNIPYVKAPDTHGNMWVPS
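AlphaScreen read-out: signal falls as enzyme removes the 3' tyrosine-FITC from a 5'-biotinylated DNA oligo (15 nM, 5 min, RT). Enzyme was E. coli-made recombinant Tdp1 at 1 nM, exposed to compound for 15 min beforehand; beads 10 ug/ml, 10 min.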
TDP1 cell noCPT = qHTS for Inhibitors of human tyrosyl-DNA phosphodiesterase 1 (TDP1): qHTS in cells in absence of CPT. DT40 Tdp1-/- hTDP1 cells, no CPT, ATP luminescence, 48 h. Potency, µM (highest dose often 46.2 µM), hits mostly inhibitors. 420,000 compounds, 15% hits. AID 686978, 2013; note: nearly all actives have a fitted effect of over 55% in size
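Chicken DT40 Tdp1-/- cells complemented with human TDP1, screened without camptothecin (DMSO vehicle only), 400 cells/well. Compounds pin-transferred, cells incubated at 37 °C for at least 48 hr. Growth read as ATP-dependent luminescence (CellTiter-Glo, 30 min at RT).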
Large screens that a line does not name were inactive. Sampled rows, rich in hits. Any-hit rate of the full collection: about 19%. Unless noted, calls come from the whole dose curve; as a rule, active = well fitted curve in the direction sought with a large enough effect; inconclusive = small, poorly fitted or top-dose-only effect, or another doubt; inactive = no such curve, though single readings can be large; an effect the other way counts as inactive or inconclusive.

COc1ccc(NC(=O)c2cccc(-c3ccc(O)cc3)c2)cn1	TDP1 cell CPT 14.6µM, IL-1B inflam inh -74.4, TDP1 cell noCPT 20.6µM
CC(C)(C)C1CCc2c(C(=O)N/N=C/c3cccs3)csc2C1 (centres undefined)	TDP1 cell CPT 14µM, TDP1 cell noCPT inconclusive
Cc1ccc2nc(=O)c(NNc3ccccc3)cnc2c1	TDP1 cell CPT inconclusive, TDP1 cell noCPT 10µM
C=CC[C@H](c1ccc(F)cc1)N(CC(C)C)S(=O)(=O)C=C	TDP1 cell CPT inconclusive, TDP1 cell noCPT 11µM (no result: IL-1B inflam inh, TDP1 block)
COCCn1c(SCC(=O)Nc2ccc(C(F)(F)F)cc2)nc2c([nH]c3ccccc32)c1=O	TDP1 cell CPT inconclusive, TDP1 cell noCPT inconclusive (no result: IL-1B inflam inh)
Cc1ccc(-c2nnn(CC(=O)N(c3ccc(F)cc3)C(C(=O)NC(C)(C)C)c3ccco3)n2)o1 (centres undefined)	TDP1 cell noCPT inconclusive
C=COC(=O)/C=C/C	none (no result: TDP1 cell CPT, HepG2 viability, TGFb inhibitor, IL-1B inflam inh, TDP1 cell noCPT)
Cc1ccc(C2=NN(C(=O)c3cccs3)C(c3ccccc3O)C2)cc1 (centres undefined)	TDP1 cell CPT inconclusive, TGFb inhibitor inconclusive, TDP1 cell noCPT inconclusive
Cc1cccc(CNC(=O)c2ccc3nc(-c4ccccc4)c(-c4ccccc4)nc3c2)c1	TDP1 cell CPT 21µM, TDP1 cell noCPT inconclusive (no result: IL-1B inflam inh)
CCCn1c(=O)c2sccc2n2c(CCCC(=O)N3CCN(c4ccc(OC)cc4)CC3)nnc12	TDP1 cell CPT inconclusive, TGFb inhibitor inconclusive, TDP1 cell noCPT inconclusive (no result: IL-1B inflam inh)
N#Cc1cccnc1N1CCN(C(=O)c2ccc3c(c2)S(=O)(=O)c2ccccc2C3=O)CC1	TDP1 cell CPT 26µM, IL-1B inflam inh inconclusive, TDP1 cell noCPT inconclusive (no result: TDP1 block)
Cc1ccc(NC(=O)C(C)OC(=O)/C=C/c2ccccc2)cc1S(=O)(=O)N1CCOCC1 (centres undefined)	TDP1 cell CPT inconclusive, TDP1 cell noCPT inconclusive
COc1ccc(-c2c(C#Cc3ccsc3)c3cc(-c4ccc5cc[nH]c5c4)ccc3n2C)cc1	TDP1 cell CPT inconclusive, TDP1 cell noCPT 21µM
COc1cc(-c2nn3c(-c4ccccc4)nnc3s2)cc(OC)c1OC	TDP1 cell CPT inconclusive, TDP1 cell noCPT inconclusive
O=C(OCc1ccccc1)N1CCC2CC1c1c(-c3ccc(C(F)(F)F)cc3)cccc12 (centres undefined)	TDP1 cell CPT 16µM, TDP1 cell noCPT inconclusive (no result: TDP1 block)
CCOC(=O)c1c(C)[nH]c(C(=O)NCc2ccco2)c1C	none (no result: TDP1 cell CPT, HepG2 viability, TGFb inhibitor, IL-1B inflam inh, TDP1 cell noCPT)
O=C(CCCn1c(=O)c2sccc2n(CC(=O)OCc2ccccc2)c1=O)NCc1ccco1	TDP1 cell noCPT inconclusive
O=C(CCCCn1c(=O)c2ccccc2n(Cc2ccc(Cl)cc2)c1=O)NCc1ccccc1Cl	TDP1 cell CPT 15µM, TDP1 cell noCPT 16µM (no result: IL-1B inflam inh)
COc1ccc(-c2onc(C)c2-c2cnn(-c3ccccc3)c2)c(O)c1	TDP1 cell CPT inconclusive, TGFb inhibitor inconclusive, TDP1 cell noCPT 20.6µM
c1ccc(-c2cc(-c3nn4c(-c5ccco5)nnc4s3)c3ccccc3n2)cc1	TDP1 cell CPT 7.1µM, TDP1 cell noCPT 4.5µM
O=C(CCCN1C(=O)/C(=C\c2cccs2)SC1=S)Nc1ccc(O)cc1	TDP1 cell CPT 25.9µM, TGFb inhibitor inconclusive, TDP1 cell noCPT inconclusive (no result: TDP1 block)
CC(C)(C)c1csc(NC(=O)c2ccc3nccnc3c2)n1	TDP1 cell CPT 16µM, TDP1 cell noCPT 18µM
COc1cccc(CN(C)C(=O)CCN(c2ccccc2)S(=O)(=O)c2ccc(C)cc2)c1OC	TDP1 cell CPT 25.9µM, TDP1 cell noCPT 16.4µM

From PubChem
